Source: the supplement of paper PMC6555819

Assays:
Assay in all cases: PBM binding z-score (relative to random genomic background probes); higher = stronger binding; sequences stand for … in GC…GCGATTGACAGCGTAGAATGAAGG
[1] = test system: FXR:RXRa (NR concentration 270 nM, RXRa partner concentration 90 nM)
Summary of the method: (§1)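 Regression normalization was applied to scanned fluorescence from custom Agilent 4×180K protein-binding microarrays. Before scanning, arrays were incubated 1 h with ligand-free nuclear receptor dimers, and binding was detected with antibodies against each partner (one per run). Binding z-scores use the random background probes as reference.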

[2] = test system: LXRa homodimer (NR concentration 270 nM)
Summary of the method: as §1

[3] = test system: LXRb homodimer (NR concentration 270 nM)
Summary of the method: as §1

[4] = test system: PPARa:RXRa (NR concentration 270 nM, RXRa partner concentration 90 nM)
Summary of the method: as §1

[5] = test system: PPARg:RXRa (NR concentration 180 nM, RXRa partner concentration 90 nM)
Summary of the method: as §1

[6] = test system: PPARg:RXRa 270nM:90nM, anti-RXR (NR concentration 270 nM, RXRa partner concentration 90 nM)
Summary of the method: as §1

[7] = test system: PPARg:RXRa 30nM:10nM, anti-RXR (NR concentration 30 nM, RXRa partner concentration 10 nM)
Summary of the method: as §1

[8] = test system: PPARg:RXRa 90nM:30nM, anti-RXR (NR concentration 90 nM, RXRa partner concentration 30 nM)
Summary of the method: as §1

[9] = test system: PPARg:RXRa DBDmut IVT, anti-RXR (DBD mutation: RXRa K156A/R161A, NR concentration 270 nM, RXRa partner concentration 90 nM)
Summary of the method: as §1

[10] = test system: LXRa:RXRa (NR concentration 270 nM, RXRa partner concentration 90 nM)
Summary of the method: as §1

| Sequence | PBM binding z-score [1] | PBM binding z-score [2] | PBM binding z-score [3] | PBM binding z-score [4] | PBM binding z-score [5] | PBM binding z-score [6] | PBM binding z-score [7] | PBM binding z-score [8] | PBM binding z-score [9] | PBM binding z-score [10] |
| --- | --- | --- | --- | --- | --- | --- | --- | --- | --- | --- |
| AGAATGAGGTTAAGTTCAGGGAAACAGAATACAT | 4.05 | 0.441 | -0.00698 | 4.63 | 3.45 | 3.89 | 1.62 | 3.51 | 3.13 | – |
| ATCGAAAGGTCGAAGGTGAGCATACCCACCCGAA | 4.19 | 0.288 | 0.758 | 5.01 | 5.08 | 5.08 | 2.36 | 4.36 | 0.147 | – |
| CGTCCAAGGTCAAAGGTCAATGAAGAGATGACGG | 8.53 | 4.31 | 2.18 | – | 10.8 | 9.12 | 8.3 | 9.78 | 3.66 | 7.3 |
| CGTCCAAGGTCAATGCTAGATCAGTGAAAGCATT | 6.47 | 0.407 | 0.497 | 4.78 | 3.65 | 4.19 | 1.52 | 2.91 | 3.16 | – |
| GGAACGAGGGCAAAGTTCATAGCATCTGTCGACG | 4.26 | 3.9 | -0.156 | 6.24 | – | 9.67 | 9.74 | 10.7 | 4.19 | 4.95 |
| TCGAGTAGGTCACGGGGGCATTCAGGGATGAAGA | 6.7 | 1.07 | – | – | 9.41 | 7.99 | 5.9 | 7.7 | 6.73 | 5.3 |
| ATATGTAGGTTATCGGGTCATACAGTTTGCGCAT | 3.18 | 1.45 | 1.35 | 5.09 | 7.64 | 6.2 | 4.38 | 5.61 | 7.63 | – |
| ATCGAAAGGTCCAAGGTGAGTATACCCACCCGAA | 0.219 | -0.213 | 0.175 | 0.771 | 1.01 | 0.802 | 0.219 | 0.627 | -0.563 | – |
| ATATGTAGGTTGGGGTCATTCAGAAAGTAGGGAA | 5.99 | 2.32 | 4.74 | – | 7.05 | 6.09 | 3.16 | 5.4 | 3.81 | 5.41 |
| AGTCAAAGTTCATCTAGGTCACGTAAGATATGCT | 7.54 | 7.38 | 2.1 | 5.68 | 7.93 | 7.25 | 4.56 | 6.61 | 3.49 | – |
| AGAATGAGGTTACTAAAGATCAGGGAAACGCTTG | 1.18 | 0.111 | 0.0247 | 2.5 | 1.81 | 1.58 | 0.706 | 1.07 | 3.7 | – |
| CGTCCAAGGTCTAGGTCAGTGAAAGAGACTCGAA | 0.449 | -0.0366 | -0.741 | 1.06 | -0.0446 | 0.357 | -0.506 | -0.014 | 0.895 | 0.249 |
| TCTAGTTGGTCAAAGGTCACGCACTCGAAATGCG | 6.9 | 4.78 | 1.9 | – | 12 | 10.2 | 12.6 | 12.2 | 3.84 | 6.16 |
| TTGCCTAGGTCATTGGGCCAGTATAGTACGCATC | 4.6 | 0.781 | 0.088 | 3.86 | 3.36 | 3.63 | 1 | 2.47 | 2.65 | – |
| CCTTACGGGTCACGAGGTTGTAGCACGACGAGCG | 6.87 | 0.0323 | -0.413 | 5.73 | 6.48 | 6.12 | 3.32 | 5.08 | 4 | – |
| TCGTGTAGGTTACGGGGGCATTCAGGGATGAAGA | 3.84 | 1.21 | – | – | 6.02 | 6.17 | 4.82 | 5.8 | 5.22 | 3.76 |
| CCGACGGGGGCAAAGGTTACCATACTCAGTACGA | 5.52 | 0.667 | 5.6 | – | 10 | 9.24 | 8.76 | 10.4 | 2.71 | 5.02 |
| GATATAGGGTCAGCTAGAGGCCAGAGTATGGAAA | 5.03 | 0.0568 | -0.307 | 4.76 | 4.09 | 3.86 | 1.25 | 2.44 | 2.49 | – |
| CTATGTAGGTCAAGGGGGTCATTCAGTTTGAAAG | 7.19 | 4.49 | – | – | – | 9.27 | 8.54 | 10.3 | 8.6 | 5.9 |
| ACTTACGGGTCAACGAGGTCATAGCACGCGTATA | 7.21 | 3.72 | 1.13 | – | 6.76 | 6.81 | 3.78 | 5.73 | 4.12 | 6.34 |
| CTATGTAGGTTAGGGGGGTCATTCAGTTTGAAAG | 5.78 | 3.89 | – | – | 9.03 | 7 | 5.35 | 7.07 | 6.54 | 5.66 |
| ATATGTAGGTCAAGGGTCATTCAGGTTGGTTCGC | 7.27 | 5.58 | 2.07 | – | – | 10.5 | 11.7 | 11.7 | 8.58 | 6.25 |
| CGAACTAGGTCATCCAGGTCAGTGAATACATTGA | 5.02 | 1.02 | -0.0563 | 5.17 | 7.77 | 6.49 | 4.46 | 6.24 | 8.34 | – |
| CGTCCAAGGTCATAGGAGGTCAATGAAGACAGAT | 7.84 | 6.78 | 1.44 | – | 5.9 | 6.13 | 2.88 | 5.04 | 3 | 7.73 |
| CCTGCTAGGTCAAAGGTCAGCTAAAGCAGCTCGC | 7.56 | 2.52 | 1.05 | – | – | 10.2 | 11.3 | 12.6 | 5.89 | 6.38 |
| TCTAGTTGGTCTAAGGTCACACACTCGAAATGCG | 4.14 | 2.63 | 1.6 | 4.7 | 5.15 | 6.51 | 5.71 | 6.57 | 2.2 | – |
